Measured values from PubChem BioAssay (EPA / NIEHS).
The source made the active and inactive calls. How the source made its calls: active means hit-call score of the fitted dose curve at least 0.9, where 1 is the maximum; inactive means score below 0.9.

Assays:
[1] = molecular target: Transcription factor E2F1 (Homo sapiens) (UniProt Q01094); test: ATG_E2F_CIS: Attagene CIS-FACTORIAL HepG2 Assay for human E2F Transcription Factor 1 (AID 2282935); details: HepG2 Attagene cis-reporter, E2F reporter RNA transcripts; actives raise or lower the signal
Chain of Transcription factor E2F1 (Homo sapiens) (Q01094 whole entry, looked up): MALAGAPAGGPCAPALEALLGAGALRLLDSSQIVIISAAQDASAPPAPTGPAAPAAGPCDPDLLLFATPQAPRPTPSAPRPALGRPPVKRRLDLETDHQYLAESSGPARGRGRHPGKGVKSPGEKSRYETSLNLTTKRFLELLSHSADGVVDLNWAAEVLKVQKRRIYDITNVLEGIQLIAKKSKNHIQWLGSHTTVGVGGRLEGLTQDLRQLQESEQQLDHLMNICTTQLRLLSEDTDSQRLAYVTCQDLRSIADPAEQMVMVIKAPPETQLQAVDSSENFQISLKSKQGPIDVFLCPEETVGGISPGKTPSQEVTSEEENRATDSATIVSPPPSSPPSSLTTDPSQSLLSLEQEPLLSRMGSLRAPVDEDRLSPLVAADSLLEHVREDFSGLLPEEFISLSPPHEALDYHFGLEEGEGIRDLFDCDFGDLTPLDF
In short: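 Measures reporter transcript levels via RT-PCR with capillary electrophoresis detection in HepG2 cells harboring cis-regulated reporter units; 24 h post-dose; bidirectional curve fitting with DMSO as baseline.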

[2] = ATG_E_Box_CIS: Attagene CIS-FACTORIAL HepG2 Assay for human Enhancer Box (E-box) (AID 2282936); details: HepG2 E-box cis-reporter transcription, actives raise or lower the signal
In short: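 First, HepG2 cells receive multiple cis-regulated reporter constructs by transient transfection. Next, chemicals are applied for 24 h. Finally, reporter mRNA is quantified via RT-PCR and capillary electrophoresis, with DMSO as baseline.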

[3] = ATG_M_61_CIS: Attagene CIS-FACTORIAL HepG2 Assay for M61 Transcription Factor (Internal Marker) (AID 2282937); details: HepG2 Attagene CIS-FACTORIAL M61 internal marker reporter; actives raise or lower the signal
In short: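 HepG2 cells transiently transfected with multiplexed cis-promoter reporter units reporting endogenous transcription factor activity, measured 24 h after dosing. Reporter mRNA quantified by RT-PCR and capillary electrophoresis; bidirectional fit against DMSO baseline.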

[4] = ATG_M_19_CIS: Attagene CIS-FACTORIAL HepG2 Assay for M19 Transcription Factor (Internal Marker) (AID 2282939); details: HepG2 Attagene CIS-FACTORIAL M19 internal marker reporter; actives raise or lower the signal
In short: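 Signals come from fluorescence of labelled reporter-specific PCR fragments resolved by capillary electrophoresis, following 24 h treatment of HepG2 cells transfected with cis-promoter reporter units; activity was fitted in both directions relative to DMSO.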

[5] = ATG_ERE_CIS: Attagene CIS-FACTORIAL HepG2 Assay for Estrogen Response Element (ERE) (AID 2282940); details: HepG2 ERE cis-reporter, Attagene RNA transcript; actives raise or lower the signal
In short: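 Fluorescence of capillary-separated, FAM-labelled reporter cDNA fragments indicates reporter mRNA levels in HepG2 cells exposed to chemicals for 24 h. Transient transfection with cis-regulated units; data fitted in both directions against DMSO.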

[6] = ATG_Ets_CIS: Attagene CIS-FACTORIAL HepG2 Assay for human Erythroblast Transformation Specific (ETS) (AID 2282941); details: HepG2 ETS cis-reporter transcription, actives raise or lower the signal
In short: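 HepG2 cells transiently transfected with cis-promoter reporter transcription units were dosed for 24 h; reporter mRNA was measured by RT-PCR, 6-FAM primer extension, HpaI digestion and capillary electrophoresis, with bidirectional fitting against DMSO baseline.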

[7] = molecular target: Hepatocyte nuclear factor 3-beta (Homo sapiens) (UniProt Q9Y261); test: ATG_FoxA2_CIS: Attagene CIS-FACTORIAL HepG2 Assay for human Forkhead box A2 (FOXA2) (AID 2282942); details: HepG2 cis-reporter transcription factor activity, 24 h; actives raise or lower the signal
Chain of Hepatocyte nuclear factor 3-beta (Homo sapiens) (Q9Y261 whole entry, looked up): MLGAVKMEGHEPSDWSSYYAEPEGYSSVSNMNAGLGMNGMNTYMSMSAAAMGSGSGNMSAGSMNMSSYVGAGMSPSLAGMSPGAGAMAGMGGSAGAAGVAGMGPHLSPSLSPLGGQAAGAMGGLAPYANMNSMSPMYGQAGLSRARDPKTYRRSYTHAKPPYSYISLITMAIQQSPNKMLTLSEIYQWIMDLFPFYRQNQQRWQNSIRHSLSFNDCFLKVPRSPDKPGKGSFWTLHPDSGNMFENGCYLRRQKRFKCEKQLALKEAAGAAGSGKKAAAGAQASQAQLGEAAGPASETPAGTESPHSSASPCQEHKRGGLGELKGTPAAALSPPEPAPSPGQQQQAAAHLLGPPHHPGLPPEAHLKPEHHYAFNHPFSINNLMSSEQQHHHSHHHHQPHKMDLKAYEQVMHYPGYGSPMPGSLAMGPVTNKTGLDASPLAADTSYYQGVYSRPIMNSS
In short: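 HepG2 transiently transfected with a multiplexed cis-promoter reporter library read endogenous FOXA2 activity. After 24 h compound exposure, reporter mRNA was quantified by RT-PCR, HpaI digestion and capillary electrophoresis. Bidirectional fit against DMSO.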

[8] = ATG_FoxO_CIS: Attagene CIS-FACTORIAL HepG2 Assay for human Forkhead box O (FoxO) (AID 2282943); details: HepG2 Attagene cis-reporter, FoxO element, mRNA; actives raise or lower the signal
In short: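 HepG2 cells transiently transfected with cis-element-driven reporter units report endogenous FoxO activity. After 24 h chemical exposure, reporter mRNA quantified by RT-PCR, fluorescent labeling, HpaI digestion and capillary electrophoresis; bidirectional fit versus DMSO.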

[9] = ATG_GLI_CIS: Attagene CIS-FACTORIAL HepG2 Assay for human Zinc Finger Protein GLI1 (AID 2282945); details: HepG2, Attagene cis-factorial reporter mRNA, GLI element; actives raise or lower the signal
In short: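 Transiently transfected HepG2 cells report endogenous transcription factor activity via cis-element-driven reporter units. After 24 h compound exposure, reporter mRNA was measured by RT-PCR with capillary electrophoresis; bidirectional fitting against DMSO baseline.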

[10] = ATG_GRE_CIS: Attagene CIS-FACTORIAL HepG2 Assay for human Glucocorticoid Response Elements (GRE) (AID 2282947); details: HepG2 GRE cis-reporter, Attagene multiplex mRNA; actives raise or lower the signal
In short: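 Endogenous transcription factor activity is read through cis-element reporter constructs transiently transfected into HepG2 cells. After 24 h treatment, labelled RT-PCR products are resolved by capillary electrophoresis; DMSO sets baseline for bidirectional curve fitting.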

[11] = ATG_ISRE_CIS: Attagene CIS-FACTORIAL HepG2 Assay for human Interferon Regulatory Factor 1 (IRF1) binding to an Interferon-Stimulated Response Element (ISRE) (AID 2282948); details: HepG2 ISRE cis-reporter (Attagene), mRNA transcription readout; actives raise or lower the signal
In short: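 HepG2 cells transiently transfected with multiplexed cis-promoter reporter units; after 24 h compound exposure, reporter mRNA quantified by RT-PCR, FAM labelling, HpaI digestion and capillary electrophoresis. Bidirectional fit versus DMSO baseline.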

[12] = ATG_M_06_CIS: Attagene CIS-FACTORIAL HepG2 Assay for M06 Transcription Factor (Internal Marker) (AID 2282950); details: HepG2 Attagene CIS-FACTORIAL M06 internal marker reporter; actives raise or lower the signal
In short: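 HepG2 liver cells, 24 h exposure. Reporter transcripts from transfected cis-element constructs quantified by RT-PCR/capillary electrophoresis fluorescence. Bidirectional curve fit against DMSO.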

[13] = molecular target: Hypoxia-inducible factor 1-alpha (Homo sapiens) (UniProt Q16665); test: ATG_HIF1a_CIS: Attagene CIS-FACTORIAL HepG2 Assay for human Hypoxia Inducible Factor 1 (HIF1A) (AID 2282951); details: HepG2 Attagene cis-factorial HIF1a reporter transcription; actives raise or lower the signal
Chain of Hypoxia-inducible factor 1-alpha (Homo sapiens) (Q16665 whole entry, looked up): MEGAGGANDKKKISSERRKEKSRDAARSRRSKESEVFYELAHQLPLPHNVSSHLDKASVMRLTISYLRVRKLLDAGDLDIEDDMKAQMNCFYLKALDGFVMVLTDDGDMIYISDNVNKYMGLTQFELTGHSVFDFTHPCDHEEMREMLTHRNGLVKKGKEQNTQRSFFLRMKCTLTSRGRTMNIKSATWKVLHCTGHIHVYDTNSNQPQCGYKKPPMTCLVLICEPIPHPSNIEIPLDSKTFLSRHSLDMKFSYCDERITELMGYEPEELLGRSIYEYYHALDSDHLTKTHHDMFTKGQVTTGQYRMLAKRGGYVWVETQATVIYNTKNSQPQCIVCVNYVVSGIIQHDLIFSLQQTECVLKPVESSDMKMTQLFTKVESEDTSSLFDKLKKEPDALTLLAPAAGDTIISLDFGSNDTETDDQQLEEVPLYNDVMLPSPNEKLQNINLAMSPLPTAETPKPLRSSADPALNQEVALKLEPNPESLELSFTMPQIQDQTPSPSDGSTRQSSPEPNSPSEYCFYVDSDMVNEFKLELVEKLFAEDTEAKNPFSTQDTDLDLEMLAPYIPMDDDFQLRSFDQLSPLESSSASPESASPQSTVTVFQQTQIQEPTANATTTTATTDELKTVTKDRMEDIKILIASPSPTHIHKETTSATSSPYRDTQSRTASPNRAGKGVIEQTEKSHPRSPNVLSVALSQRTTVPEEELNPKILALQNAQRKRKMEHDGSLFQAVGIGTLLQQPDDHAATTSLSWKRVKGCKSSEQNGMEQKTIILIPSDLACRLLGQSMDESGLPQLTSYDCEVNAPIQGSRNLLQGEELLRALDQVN
In short: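 HepG2 cells transiently transfected with multiple cis-regulated reporter transcription units measure endogenous transcription factor activity. After 24 h exposure, reporter mRNA is quantified by RT-PCR with 6-FAM labelling, HpaI digestion and capillary electrophoresis. Bidirectional fitting against DMSO.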

[14] = molecular target: Hepatocyte nuclear factor 6 (Homo sapiens) (UniProt Q9UBC0); test: ATG_HNF6_CIS: Attagene CIS-FACTORIAL HepG2 Assay for human Hepatocyte Nuclear Factor 6 (HNF6) (AID 2282952); details: HepG2 Attagene cis-factorial HNF6 reporter transcription; actives raise or lower the signal
Chain of Hepatocyte nuclear factor 6 (Homo sapiens) (Q9UBC0 whole entry, looked up): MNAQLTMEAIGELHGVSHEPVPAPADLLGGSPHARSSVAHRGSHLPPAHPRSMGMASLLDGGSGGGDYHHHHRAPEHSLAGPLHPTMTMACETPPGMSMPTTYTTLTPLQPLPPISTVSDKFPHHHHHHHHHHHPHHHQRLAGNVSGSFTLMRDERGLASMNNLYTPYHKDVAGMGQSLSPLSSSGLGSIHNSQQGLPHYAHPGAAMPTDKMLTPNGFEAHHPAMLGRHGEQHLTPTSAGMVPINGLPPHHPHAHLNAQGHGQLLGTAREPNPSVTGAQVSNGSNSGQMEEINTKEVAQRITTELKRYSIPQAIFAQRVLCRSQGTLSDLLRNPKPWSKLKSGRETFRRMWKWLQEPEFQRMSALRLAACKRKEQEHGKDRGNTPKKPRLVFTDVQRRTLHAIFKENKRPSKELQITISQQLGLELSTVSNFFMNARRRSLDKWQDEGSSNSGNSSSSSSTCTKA
In short: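 Transiently transfected HepG2 cells expressing cis-regulated reporter transcription units were exposed to chemical for 24 h in a 24-well format. Reporter transcript abundance was determined by fluorescence capillary electrophoresis.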

[15] = molecular target: Heat shock factor protein 1 (Homo sapiens) (UniProt Q00613); test: ATG_HSE_CIS: Attagene CIS-FACTORIAL HepG2 Assay for human Heat Shock Transcription Factor 1 (HSE) (AID 2282953); details: HepG2 HSE cis-reporter, Attagene RNA transcription; actives raise or lower the signal
Chain of Heat shock factor protein 1 (Homo sapiens) (Q00613 whole entry, looked up, the tested form may be a part): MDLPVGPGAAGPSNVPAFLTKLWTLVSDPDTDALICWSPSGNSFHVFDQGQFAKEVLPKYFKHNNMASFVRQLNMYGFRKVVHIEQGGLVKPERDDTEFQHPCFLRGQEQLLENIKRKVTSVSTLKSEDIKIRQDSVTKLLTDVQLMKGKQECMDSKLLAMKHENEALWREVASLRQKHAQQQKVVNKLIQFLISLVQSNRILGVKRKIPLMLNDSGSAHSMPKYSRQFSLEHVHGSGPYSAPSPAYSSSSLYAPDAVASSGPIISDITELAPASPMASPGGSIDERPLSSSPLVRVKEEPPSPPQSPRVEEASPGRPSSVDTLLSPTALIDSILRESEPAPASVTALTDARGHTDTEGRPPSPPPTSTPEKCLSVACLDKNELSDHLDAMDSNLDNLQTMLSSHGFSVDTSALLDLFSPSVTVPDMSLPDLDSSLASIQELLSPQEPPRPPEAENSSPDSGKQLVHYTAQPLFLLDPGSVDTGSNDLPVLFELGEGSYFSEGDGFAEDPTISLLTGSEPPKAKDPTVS
In short: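 Endogenous transcription factor activity captured via cis-promoter reporter units transfected into HepG2; treatment lasted 24 h. Fluorescence intensity of reporter fragments analysed with bidirectional curve fitting, DMSO baseline.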

[16] = ATG_MRE_CIS: Attagene CIS-FACTORIAL HepG2 Assay for human Metal Responsive Element (MRE) (AID 2282954); details: HepG2 MRE cis-reporter transcription, Attagene multiplex; actives raise or lower the signal
In short: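 Fluorescent reporter fragments separated by capillary electrophoresis give mRNA induction for the MRE unit after 24 h treatment of transfected HepG2 cells. Endogenous transcription-factor activity is read; DMSO serves as negative control and baseline.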

[17] = ATG_GATA_CIS: Attagene CIS-FACTORIAL HepG2 Assay for human GATA Binding Protein (AID 2282944); details: HepG2 GATA cis-element reporter, Attagene multiplex mRNA; actives raise or lower the signal
In short: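 After transfecting HepG2 cells with multiple cis-regulated reporter units, chemicals are dosed for 24 h; isolated RNA undergoes RT-PCR and fluorescent labeling before capillary electrophoresis, with activity expressed against DMSO.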

[18] = ATG_M_32_CIS: Attagene CIS-FACTORIAL HepG2 Assay for M32 Transcription Factor (Internal Marker) (AID 2282949); details: HepG2 Attagene cis-factorial M32 reporter, mRNA; actives raise or lower the signal;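 further: background control marker of the multiplexed CIS panel rather than a real target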
In short: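 Following 24 h chemical exposure of HepG2 cells transiently expressing cis-promoter reporter constructs, reporter transcript levels were determined by RT-PCR with fluorescent labelling and capillary electrophoresis, then fitted bidirectionally against DMSO.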

SMILES: CC(C)(C)C1CCC(O)CC1 (configuration not stated)
- outcome [1]: inactive
- outcome [2]: inactive
- outcome [3]: inactive
- outcome [4]: inactive
- AC50 [5]: 32.8 µM (active)
- outcome [6]: inactive
- outcome [7]: inactive
- outcome [8]: inactive
- outcome [9]: inactive
- outcome [10]: inactive
- outcome [11]: inactive
- outcome [12]: inactive
- outcome [13]: inactive
- outcome [14]: inactive
- outcome [15]: inactive
- outcome [16]: inactive

SMILES: O=C(O)c1ccc(C(=O)O)c(C(=O)O)c1
- outcome [1]: inactive
- outcome [2]: inactive
- outcome [3]: inactive
- outcome [4]: inactive
- outcome [5]: inactive
- outcome [6]: inactive
- outcome [7]: inactive
- outcome [8]: inactive
- outcome [17]: inactive
- outcome [9]: inactive
- outcome [11]: inactive
- outcome [18]: inactive
- outcome [12]: inactive
- outcome [14]: inactive
- outcome [15]: inactive
- outcome [16]: inactive
